# MARV entry inh – blocks Marburg virus binding to or entry into cells | AID 540276 | Potency, µM (top dose mostly 37.8 µM), for inactives: at the highest dose activity change, negative = inhibition, hits mostly inhibitors | Marburg virus pseudotyped entry inhibition, cell reporter | actives 1.8% (n = 300,000); calls by dose curve; tested in HEK293 cells; also: potency is read from the fitted curve at half-maximal effect; % is scaled to controls: 0 for no effect and ±100 for the full control effect
# Shiga toxin inh – inhibitors of Shiga toxin in Vero cells | Vero cells, Shiga toxin protein synthesis inhibition reporter | inhibition, % at 38.7 µM | actives 9.2% (n = 290,000) | AID 2315; in the data active = inhibition mostly above about 28%, no sharp cut-off; inactive = mostly below about 43%; also: 0% is about no effect
# CHX counter – counter-screen hit for Shiga toxin inhibitors, cycloheximide; cell reporter, cycloheximide protein synthesis inhibition counterscreen; max response, %; actives 12% (n = 300,000); in the data active = max response mostly above about 13%, no sharp cut-off; inactive = mostly below about 14%; also: read at 38.3 µM for the half of the compounds with a filed dose; 0% is about no effect
# VACV Venus inh – inhibitors of vaccinia virus (Venus reporter) | Vaccinia virus Venus reporter expression, fluorescence | Potency, µM (highest dose often 36.5 µM), for the others: at the highest dose activity change, negative = inhibition, hits mostly inhibitors | actives 0.46% (n = 330,000) | AID 720580; calls by dose curve; tested in A549 cells; also: potency is read from the fitted curve at half-maximal effect; % is scaled to controls: 0 for no effect and ±100 for the full control effect; nearly all actives have a fitted effect of over 30% in size
# Lassa entry inh – Lassa virus entry inhibition; Lassa virus pseudotype entry inhibition, cell reporter; Potency, µM (highest dose often 37.9 µM), for inactives: at the top dose activity change, negative = inhibition, most hits filed as inhibitors; actives 1.2% (n = 300,000); AID 540256; calls by dose curve; tested in HEK293 cells; also: potency is read from the fitted curve at half-maximal effect; % is scaled to controls: 0 for no effect and ±100 for the full control effect; nearly all actives have a fitted effect of over 50% in size
# VACV mCherry inh – vaccinia inhibition (mCherry reporter) | actives 0.63% (n = 310,000) | Potency, µM (titrated, usually from 36.5 µM), for inactives: top-dose activity change, negative = inhibition, usual class: inhibitors | Vaccinia virus mCherry reporter infection, fluorescence; calls by dose curve; tested in A549 cells; also: potency is read from the fitted curve at half-maximal effect; % is scaled to controls: 0 for no effect and ±100 for the full control effect; nearly all actives have a fitted effect of over 35% in size
# Starred values were filed as active, the others as inactive; i = inactive; ? = inconclusive; . = no result given; [ ] = another dose, or the depositor's remark. The sample as a whole holds a higher share of hits than the screen did.
SMILES,MARV entry inh,Shiga toxin inh,CHX counter,VACV Venus inh,Lassa entry inh,VACV mCherry inh
CC(C)c1ccc(NC(=O)C2=NNC(=O)CC2)cc1,?,97*,38*,-17%,-23%,-17%
CCOC(=O)c1ccc(NC(=O)COc2ccccc2CNC2CCCC2)cc1,8.9µM*,2,-1,?,?,i
O=C(Cc1nc2ccccc2s1)c1ccc(O)cc1O,1%,65*,41*,.,.,.
O=C(COc1cccc(F)c1)Nc1nc(-c2ccccn2)cs1,.,.,.,?,.,11µM*
N#CC1CC(c2ccccc2)Nc2cc(Cl)ccc2N1 (stereo not given),.,69*,37*,?,.,-23%
Cc1nc2ccccc2c2oc(C(=O)NCCN3CCCCC3C)cc12 (stereo not given),21µM*,-12,2,-3%,6%,20%
COCCNC(=O)C1CCN(Cc2cc3ccccc3n2Cc2ccc(C)cc2)CC1,.,.,.,-7%,-19%[46.1 µM],-8%
O=C(Nc1ccn(-c2ccccc2)n1)c1ccccc1Br,.,50*,38*,.,.,.
COc1ccc(OC)c(C2C=C(C34CC5CC(CC(C5)C3)C4)NC(=S)N2)c1 (stereo not given),7.1µM*,-7,0,-18%,?,-20%
CCOC(=O)c1cc(-c2cccs2)[nH]n1,-1%[46.1 µM],60*,22*,-16%[7.34 µM],18%,-10%[7.34 µM]
Cc1c(Cl)c([N+](=O)[O-])nn1CCCC(=O)NCCc1ccccc1,.,102*,31*,.,.,.
CCOC(=O)c1c(C)[nH]c(C)c1S(=O)(=O)N1CCCC(C(=O)N2CCN(c3cc(C)ccc3C)CC2)C1 (stereo not given),.,.,.,-18%,-26%[46.1 µM],-25%
O=C(CSc1ccccn1)Nc1ccc(F)c([N+](=O)[O-])c1,3%,0,3,-14%,8%,i
O=C(/C=C/c1ccco1)NC(=S)Nc1ccc(Cl)cn1,3%,88*,29,25%,3%,-4%
O=C(NCc1ccco1)Nc1cccc2ccccc12,0%[46.1 µM],.,.,-9%,5%[46.1 µM],-8%
C[C@@H]1CC[C@H]2C(=O)N(Cc3cccc([N+](=O)[O-])c3)C[C@@H](O)CN2[C@@H]1c1cccc(Br)c1,?,.,.,.,-5%[14.3 µM],.
O=C(CCCN1C(=O)c2ccccc2C1=O)Nc1cccc(S(=O)(=O)NC2=NCCC2)c1,9%[46.1 µM],-6,0,0%,9%,-14%
COc1cc(-c2nc3sccn3c2Nc2cccc(C)c2)ccc1O,26%[46.1 µM],.,.,-2%,13%[46.1 µM],-4%
Cc1nnc(N/N=C/c2ccco2)n1N,?,-3,3,4%,.,-1%
NC(=O)c1ccsc1NC(=O)COC(=O)c1cccnc1Cl,5%,.,.,-14%,15%,i
Fc1cccc(-n2cc(-c3ccccc3)c3c(=S)nc[nH]c32)c1,.,-2,0,.,.,.
COC(=O)C(=O)C1CCc2c(Cl)cc(OC)c(OC)c2C1=O (stereo not given),-1%,.,.,1%,2%[46.1 µM],i
Cc1cc([N+](=O)[O-])ccc1NC(=O)c1ccco1,19%[46.1 µM],-3,-1,9%,-6%,i
O=c1[nH]c(CSc2ccccn2)nc2ccccc12,?,119*,43*,-17%,-5%[46.1 µM],i
O=C(c1cc(-c2ccccc2Cl)on1)N1CCCC1,11µM*,33,14*,-8%,?,i
SMILES,MARV entry inh,Shiga toxin inh,CHX counter,VACV Venus inh,Lassa entry inh,VACV mCherry inh
CCN1CCC(O)(/C=C/c2ccc(C(C)C)cc2)C(C(=O)/C=C/c2ccc(C(C)C)cc2)C1 (stereo not given),?,.,.,?,14µM*,11µM*
Cc1cc(=O)n2[nH]c(-c3ccc(F)cc3)cc2n1,22%,51*,25*,-4%,-23%,-17%
Cc1cccc(C(=O)NN/C=C/C(=O)c2ccccc2)c1,?,56*,31*,-14%,-2%,-11%
O=C(Nc1ccccc1Br)C1CCCN(S(=O)(=O)c2cccc3nsnc23)C1 (stereo not given),2%[46.1 µM],.,.,-7%,2%[46.1 µM],-21%
O=C(OCc1cncs1)c1cccs1,10%[46.1 µM],19,5,-13%,19%[46.1 µM],-18%
Cc1cccc([C@@H]2[C@@H]3C(=O)N(Cc4ccccc4)C(=O)[C@@H]3[C@]3(Cc4ccc(Cl)cc4)C(=O)N(c4cccc(Br)c4)C(=O)N23)c1,.,-2,-4,-22%,.,i
C=CCOc1cccc(/C=C/c2nc3ccccc3c(=O)[nH]2)c1,.,71*,41*,.,.,.
CCCn1c(SCC(=O)N2CCN(C(=O)c3ccco3)CC2)nc2ccccc2c1=O,?,-2,-1,-11%,25%[46.1 µM],i
COc1ccc(C(=O)N(CC(=O)Nc2sc(C)c(C)c2C(N)=O)C2CCCC2)cc1,?,33,23*,-17%,-13%,-22%
COc1ccccc1-c1c(NC(=O)c2ccco2)n(C)c2ccccc2c1=O,?,36*,18*,15%,-8%[46.1 µM],-10%
c1ccc2sc(-c3cc4c(c(OC5CCOC5)c3)OCCN(Cc3cccn3-c3nccs3)C4)nc2c1 (stereo not given),.,.,.,-5%,.,-12%
CCCOC(=O)c1ccc(NC(=O)C(CC)CC)cc1,?,70*,40*,-12%,8%,-10%
CC(=O)c1cccc(NC(=O)c2ccoc2C)c1,?,25,7,-6%,20%[46.1 µM],-10%
CCOc1ccc(NC(=O)CCS(=O)(=O)c2ccc(Br)cc2)cc1,.,-3,-5,-14%,4%[46.1 µM],i
N#Cc1ccccc1COC(=O)c1ccc(Br)o1,-16%[46.1 µM],55,26*,-24%,?,i
O=C(Nc1cccc(Cl)c1)Nc1ccc(Cl)cn1,6%,-7,7,-13%,15%,.
Cc1ccc(CNC(=O)C2CCCN(S(=O)(=O)c3ccc4c(ccn4C)c3)C2)cc1 (stereo not given),.,.,.,6%,?,-11%
CCOC(=O)c1c(CC(C)C)csc1NC(=O)c1ccccc1C(=O)O,.,20,1,16%[7.34 µM],.,8%[7.34 µM]
COc1ccc(CN2CCC(N3CCC(C(=O)N4CCOCC4)CC3)CC2)c(F)c1,-8%[46.1 µM],12,-1,-1%,3%,0%
COc1ccc(NC(=O)c2nnn(Cc3nc(-c4cc(Br)ccc4OC)oc3C)c2C)cc1,4%[46.1 µM],.,.,-24%,8%[46.1 µM],-23%
Clc1ccc(/C=N\Nc2ccccc2)cc1,.,27*,12,.,.,.
CCOC(=S)SCc1cn2cccc(C)c2n1,3%[46.1 µM],5,24*,4%,9%[46.1 µM],-22%
CCCCN(CC)C(=O)c1nn(C)c2c1CSc1ccccc1-2,3%[46.1 µM],.,.,-6%,7%[46.1 µM],-12%
Nc1nn(-c2cccc(F)n2)cc1-c1ccc(Cl)cc1,?,77*,23*,-7%,?,-9%
CC(Cl)C(=O)NN=C(c1ccccc1)c1ccccc1 (stereo not given),.,41,16*,.,.,.
COC(=O)C1C(c2ccccc2)C(C(=O)OCc2ccco2)C1c1ccccc1 (stereo not given),21µM*,125*,72*,.,?,.
Cc1occc1C(=O)OCC(=O)Nc1ccc(F)cc1,19%,75,36*,-15%,?,.
CN(c1ccc(OCC(=O)Nc2ccccc2C(=O)O)cc1)S(=O)(=O)c1ccc(Cl)cc1,3.5µM*,.,.,-7%,3.2µM*,i
CCS(=O)(=O)n1nc(-c2ccc(Cl)cc2)nc1SC,-3%,87*,62*,.,14%,.
CC1(C(=O)NC(=S)N(Cc2ccccc2)c2ccccn2)CC1(Cl)Cl (stereo not given),-4%,30,22*,0%,4%,-9%

# Screening results: PubChem BioAssay, National Center for Advancing Translational Sciences (NCATS)
